# Bioassay records as filed in PubChem.
# CF NFkB block: blocks PAF-induced NF-kB reporter in cystic fibrosis cells; 0.86% of 360,000 active; AID 588850; KKLEB NF-kB-GFP reporter, GFP fluorescence overnight; inhibition, % at 5 µM;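 active = at least 50% inhibition at 5 µM, scaled per plate between neutral and stimulator controls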;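 also: PAF is a Pseudomonas aeruginosa culture filtrate used as stimulus; plate controls were PAF-stimulated DMSO wells for no effect and unstimulated DMSO wells for full effect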
# Peg3 prom inh: reduces Peg3 promoter-driven luciferase expression in HeLa | HeLa PEG-Prom luciferase reporter, luminescence, overnight | inhibition, % at 20 µM | 1.7% of 360,000 active | AID 588405;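 active = inhibition of at least 50% at 20 µM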
# LMP1 NFkB inh: reduces LMP1-driven NF-kappaB luciferase signal | LMP1-induced NF-kappaB luciferase reporter cells, luminescence | inhibition, % at 12.5 µM | 0.69% of 350,000 active; in the data active = inhibition above about 41%;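 also: 0% = neutral control wells and 100% = reference inhibitor control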
# Shn3 inh set2: Schnurri-3 reporter inhibition in Clone20 osteoblasts; 0.52% of 360,000 active; Clone20 osteoblast Shn3 3'UTR firefly luciferase, 24 h; inhibition, % at 12.5 µM;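 active = mean inhibition of at least 75% with every replicate also reaching 75%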;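 also: 0% = median of neutral control wells and 100% = pilot-screen positive control compound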
# KKLEB tox: reduces viability of KKLEB cystic fibrosis airway cells | KKLEB CF airway cells viability, ATPlite luminescence, overnight; hits give low values; cells stimulated with P. aeruginosa culture filtrate | activity change (cytotoxicity), % at 5 µM | 0.36% of 360,000 active | AID 602141;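 active = corrected activity change at or below -50% at 5 µM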
# HIF-2a inh: HIF-2a inhibition; 786-0 RCC cells HIF-2a reporter, luciferase luminescence, overnight; inhibition, % at 18.8 µM; 0.72% of 360,000 active; AID 624352;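 active = inhibition of the luminescence signal of 40% or more relative to plate controls, in a single-dose primary screen at 18.75 µM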
# CF NFkB conf: CF NF-kB inhibition confirmation, single concentration. 64% of 1,300 active. inhibition, % at 5 µM. shares compounds with CF NFkB block. KKLEB CF airway cells, PAF-induced NF-kB-GFP fluorescence, overnight. AID 602472; in the data active = inhibition above about 40%;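 also: stimulus PAF is a Pseudomonas aeruginosa filtrate and not platelet activating factor; plate controls were DMSO wells with stimulus for no effect and unstimulated DMSO wells for full effect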
# Starred values were filed as active, the others as inactive; ? = inconclusive; · = no result given. The list is not random: actives were taken first. Their share in the collection is about 2.9%.
SMILES,CF NFkB block,Peg3 prom inh,LMP1 NFkB inh,Shn3 inh set2,KKLEB tox,HIF-2a inh,CF NFkB conf
O=C(c1[nH]c(C(F)(F)F)nc1-c1ccccc1)N1CCN(c2c(Cl)cncc2Cl)CC1,64*,12,·,-2,-8,-1,57*
O=[N+]([O-])c1cccc(-c2ccc(/C=N/Nc3nc(N4CCCCC4)nc(N4CCCCC4)n3)o2)c1,55*,69*,?,17,-17,30,39
O=C(Nc1ccccc1N1CCCCC1)c1ccc(-c2cc(Cl)ccc2Cl)o1,5,16,-15,-5,-7,14,·
COC(=O)N1C(=O)[C@@](c2ccc(OC)cc2)(C(C)C)N1C(=O)OC,69*,46,0,-14,-12,27,57*
CN(C)C(=O)c1nc2ccc(Cl)cn2c1CNCc1ccccc1OC(F)(F)F,-9,6,0,0,4,9,·
CCn1c(SC)nc2cc(S(=O)(=O)N3CCCCC3)ccc21,52*,-12,5,0,-8,15,41*
O=c1c(-c2c(O)cc(O)c3c2O[C@H](c2ccc(O)cc2)CC3)c(-c2ccc(O)cc2)oc2cc(O)cc(O)c12,75*,47,-7,-30,0,2,101*
COc1cccc(-c2ccc3ncnc(NCc4cccs4)c3c2)c1,61*,31,4,-15,-7,21,85*
Cc1cccc(NC(=O)c2cccc(S(=O)(=O)N3CCc4ccccc4C3)c2)n1,-2,23,6,-3,0,-3,·
COc1ccc(CC(N)c2csc(Nc3cc(Oc4ccccc4)ncn3)n2)cc1 (stereo unspecified),-9,36,·,-7,-7,13,·
Cc1ccc(/C(N)=N/OC(=O)c2cccc(Cn3cc(C(F)(F)F)ccc3=O)c2)cc1,2,11,3,1,-6,-26,·
COc1ccc(-c2cnc3c(NC=O)cc(-c4ccccc4OC)cn23)cc1OC,65*,44,·,14,-34,-8,91*
O=C(O)Cn1cc(/C=C/[N+](=O)[O-])c2ccccc21,5,4,-1,8,11,13,·
CCCCCCc1cc2cc(C(=O)OCC)c(=O)oc2cc1O,53*,27,-1,25,-32,-45,78*
Clc1ccccc1-c1ccc2ncnc(NCc3ccc4c(c3)OCO4)c2c1,18,20,3,6,-24,0,·
CC(=O)c1ccc(Nc2ncnc3ccc(Br)cc23)cc1,60*,-9,13,0,-27,17,46*
O=C(C[C@@H]1C/C=C/CC[C@@H](Cc2ccc(F)cc2)C(=O)O[C@@H](c2ccccc2)CNC1=O)NCCO,10,30,1,5,4,14,·
COc1ccc(NC(=O)Cn2nnc(C(=O)NCc3ccc(C)cc3)c2N)cc1Cl,58*,7,-6,5,-37,1,10
C=CCn1c(Oc2ccccc2F)nc2c1c(=O)n(C)c(=O)n2C,57*,10,13,8,-16,22,64*
Nc1c(C(=O)NC2CCCC2)c2nc3ccccc3nc2n1/N=C/c1cccnc1,9,33,-11,6,-6,2,·
O=C(Nc1cccc(C(=O)O)c1)Nc1cccc2ccccc12,1,-28,-10,-3,-4,-38,·
O=C(NC1CCCC(C(F)(F)F)C1)c1ccc([N+](=O)[O-])o1 (stereo unspecified),92*,71*,-13,46,-16,30,53*
Cc1ccc(S(=O)(=O)Nc2cccc3ncccc23)s1,83*,103*,17,84,5,80*,109*
CCNC(=O)C1CCCN(Cc2cc(C(F)(F)F)ccc2Cl)CC1 (stereo unspecified),-2,2,·,2,-13,10,·
O=C1CCCC(=O)N1c1ccc(O)cc1,-4,-4,-9,4,-9,-1,·
SMILES,CF NFkB block,Peg3 prom inh,LMP1 NFkB inh,Shn3 inh set2,KKLEB tox,HIF-2a inh,CF NFkB conf
CC(=O)N(CC(C)C(=O)O)c1c(I)cc(I)c(N)c1I (stereo unspecified),64*,4,14,2,33,33,21
Cc1cccc(C(=O)OCC(=O)NCc2cccs2)c1,-4,-12,-23,-3,5,4,·
COC(=O)c1c(C)n(-c2ccc(OC)cc2)c2ccc(O)cc12,58*,36,16,16,-3,28,84*
O=C(NNC(=S)Nc1cccc(C(F)(F)F)c1)c1cccc(Cl)c1,51*,-11,7,4,-26,-56,77*
CC1C(=O)N(Cc2cn(Cc3ccco3)nn2)CCS(=O)(=O)N1Cc1ccc(-c2ccc(Cl)c(Cl)c2)cc1 (stereo unspecified),65*,21,1,14,5,-21,28
OCC(Cc1ccccc1)Nc1c2ccccc2nc2ccccc12 (stereo unspecified),-103,5,-5,17,-12,10,·
CC(C)N(C(=O)[C@H]1C[C@H](CC(=O)NCc2cccc(C(F)(F)F)c2)C(=O)N2CCc3c([nH]c4ccc(Cl)cc34)[C@]12C)C(C)C,60*,59*,10,12,-41,-16,39
CN1CCN(c2sc(S(C)(=O)=O)nc2S(=O)(=O)c2ccc(Cl)cc2)CC1,0,22,8,2,9,8,·
CCc1c(C)nc2ccc(Br)cc2c1SCCC#N,73*,18,26,12,-19,23,89*
COc1ccc2c(=O)cc(-c3ccncc3)oc2c1OC,59*,89*,-8,75,2,27,77*
